For 15 compounds, growth results are on record in PubChem BioAssay (NCI).

The panel holds about 83,000 compounds, 20% with a hit somewhere; the sample as a whole holds those more often.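 Assay: single dose, 48 h. Readout: percent growth (0 = no net growth; negative = cell death). Active: <10.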 Values without a mark were called inactive. The source made the active and inactive calls.

The assay concerns MDA-MB-231 breast. Briefly: NCI-60 one-dose screen, 48 h (100 = growth as untreated, 0 = no growth, -100 = all killed). Particulars: 10 µM unless noted.
Regarding `OC(c1ccccc1)c1nnc(SCc2ccccc2)n1Cc1ccccc1` (stereo not given), the growth is 103%.

For the compound `COc1ccc(/C=C2\SC(=Nc3ccccc3)NC2=O)cc1`, the growth is -83% (active).

Take `COc1ccc(-n2c(C(O)c3ccccc3)nn(CN3CCOCC3)c2=S)cc1` (stereo not given): the growth is 97.6%.

For `CN(O)c1nc(N(C)O)nc(N2CCOCC2)n1`, the growth was 56%.

For `O=C(NC(=S)Nc1cccc(NC(=S)NC(=O)c2ccccc2)c1)c1ccccc1`, the growth was 56.7%.

`Cn1c2c(c(=O)[nH]c1=O)NC1=C(C(=O)c3ccccc31)C1(C=C(O)c3ccccc31)N2` (stereo not given): the growth was 105%.

As for `Nc1nc(Nc2cccc(F)c2)nc2ccccc12`, the growth is 43.7%.

For `COc1cc(OC)cc(N2C(=O)N(Cc3ccc(C(C)(C)C)cc3)c3ccccc3S2(=O)=O)c1`, the growth was 77.4%.

For `CC/C=C\C[C@H](O)C/C=C1/C(=O)C=C[C@@H]1C/C=C\CCCC(=O)OCCS(=O)(=O)c1ccccc1`, the growth was 40.2%.

Take `COc1ccc(C2Nc3ncnc(N)c3N=C3c4ccccc4C(=O)C32)cc1` (stereo not given): the growth is 97.9%.

In the case of `O=CCCCC(O)C=O` (stereo not given), the growth was 115%.

`COC(=O)/C(=C\c1c(-c2ccccc2)[nH]c2ccccc12)S(C)(=O)=O`: the growth was 49.7%.

With `FC(F)(F)c1cccc(Nc2nc(-c3ccccc3)nc3ncccc23)c1`, the growth is 44%.

Take `COC(=O)/C(=C\c1c(C)[nH]c2ccccc12)S(=O)(=O)c1ccccc1`: the growth is 90%.

For the compound `O=Nc1c(O)ccc2ccccc12.O=Nc1c(O)ccc2ccccc12.O=Nc1c([O-])ccc2ccccc12.[Fe+3]`, the growth is 86.9%.
